# Results from PubChem BioAssay (NCATS).
# Results filed as inconclusive are left out. Unmarked numbers belong to inactive results. The source made the active and inactive calls. Calls come from the whole dose curve.
# Assay: S16 Schwann cell PMP22 intronic element beta-lactamase assay (AID 624044); note: nearly all actives have a fitted effect of over 15% in size;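 for ratio activity, negative = inhibition: 0% = DMSO and -100% = potassium clavulanate positive control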
# Conditions: S16 rat Schwann cells, PMP22 element beta-lactamase FRET, 24 h; series mostly up to 38.3 µM; ratio activity, negative = inhibition: at the top concentration
# In short: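 Rat S16 Schwann cells with beta-Lac driven by a PMP22 intronic element, compound-treated 24 h at 37 °C. LiveBLAzer FRET B/G read: 460 nm normalized to potassium clavulanate vs DMSO; 535 nm FRET as viability; concentration-effect curves classified.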
# Potency is the fitted concentration of half-maximal effect.
Compound,"ratio activity, negative = inhibition [%]",Potency
O=C(O)c1cc(=O)c2c3nc4ccccc4oc-3cc(=O)c2[nH]1,-6.83,
CCCCC(CC)COC(=O)CC(C(=O)OCC(CC)CCCC)S(=O)(=O)O (configuration not stated),-1.6,
C=CCSSSCC=C,-4.19,
CN(C)CCCN1c2ccccc2C(C)(C)c2ccccc21,-0.531,
CC(NNC(=O)c1ccccc1)c1ccccc1 (configuration not stated),0.919,
COC(C(=O)C(O)C(C)O)C1Cc2cc3cc(OC4CC(OC5CC(O)C(O)C(C)O5)C(O)C(C)O4)c(C)c(O)c3c(O)c2C(=O)C1OC1CC(OC2CC(OC3CC(C)(O)C(O)C(C)O3)C(O)C(C)O2)C(O)C(C)O1 (configuration not stated),,22.4 µM (active)
CO[C@H]1C[C@@H]2CC[C@@H](C)[C@@](O)(O2)C(=O)C(=O)N2CCCC[C@H]2C(=O)O[C@H]([C@H](C)C[C@@H]2CC[C@@H](OCCO)[C@H](OC)C2)CC(=O)[C@H](C)/C=C(\C)[C@@H](O)[C@@H](OC)C(=O)[C@H](C)C[C@H](C)/C=C/C=C/C=C/1C,-0.697,
C[C@@H]1CCC2[C@@H](C)[C@@H](O)O[C@@H]3O[C@@]4(C)CC[C@@H]1[C@@]23OO4 (some centres not stated),-15.6,
COC(=O)[C@H]1[C@H]2C[C@@H]3c4[nH]c5ccccc5c4CCN3C[C@H]2C[C@@H](OC(=O)c2cc(OC)c(OC)c(OC)c2)[C@@H]1OC,,3.98 µM (active)
CC1=C(/C=C/C(C)=C/C=C/C(C)=C/C=C/C=C(C)/C=C/C=C(C)/C=C/C2=C(C)C(=O)CCC2(C)C)C(C)(C)CCC1=O,3.3,
O=C(O)CN(CCN(CC(=O)O)CC(=O)O)CC(=O)O,0.708,
CCCC(=O)Nc1ncnc2c1ncn2C1OC2COP(=O)(O)OC2C1OC(=O)CCC (configuration not stated),4.19,
O=C1CSC2(CCN(CCCN3c4ccccc4Sc4ccc(Cl)cc43)CC2)N1,-26.2,
CN1C(=O)CN2CCc3ccccc3C2c2cc(Cl)ccc21 (configuration not stated),-5.36,
CCCC(=O)O[C@]1(C(=O)CCl)[C@H](C)C[C@@H]2[C@H]3CCC4=CC(=O)C=C[C@]4(C)[C@@]3(F)C(=O)C[C@@]21C,-3.56,
Oc1cc(O)c2c(c1)OC(c1ccc(O)c(O)c1)C(O)C2 (configuration not stated),3.95,
Nc1c(N=Nc2ccc(-c3ccc(N=Nc4cc(S(=O)(=O)O)c5ccccc5c4N)cc3)cc2)cc(S(=O)(=O)O)c2ccccc12,-2.03,
Nc1ncnc2c1ncn2[C@@H]1O[C@H](COP(=O)(O)OP(=O)(O)OP(=O)(O)O)[C@@H](O)[C@H]1O,3.01,
CC(C(=O)O)c1ccc(N2Cc3ccccc3C2=O)cc1 (configuration not stated),0.336,
CC(Cc1ccc(O)c(O)c1)C(C)Cc1ccc(O)c(O)c1 (configuration not stated),,22.4 µM (active)
CCCCCCCCCCCC[n+]1ccc2ccccc2c1,,19.9 µM (active)
Cc1c(C)c2c(c(C)c1O)CC[C@@](C)(CCC[C@@H](C)CCC[C@@H](C)CCCC(C)C)O2,1.74,
O=C(Nc1ccc(Br)cc1)c1cc(Br)c(Br)s1,-18,
C#CCOc1ccc2c(C)cc(=O)oc2c1,2.66,
CCCCCCCCCCCCCC[n+]1ccc(C)cc1,,19.9 µM (active)
NC1C2CN(c3nc4c(cc3F)c(=O)c(C(=O)O)cn4-c3ccc(F)cc3F)CC12 (configuration not stated),1.65,
CCCCCCCC/C=C\CCCCCCCC(=O)O,-0.944,
